Spn PMK inh = inhibitors of Streptococcus pneumoniae phosphomevalonate kinase | 65,000 compounds, 0.49% hits | inhibition, % at 10 µM | purified PMK, PK/LDH-coupled NADH absorbance 340 nm;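 active = top-ranked compounds by inhibition in the single 10 µM screen, taking a fixed number of the strongest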
Autofluor 339 = intrinsic fluorescence of library compounds, ex339/em460 – biochemical, MLSMR library, data from DPM-DC assay, artefact control, profiling panel. 65,000 compounds, 5.5% hits. compound autofluorescence, ex339/em460 nm, NADH buffer; active compounds read high; 1 = no-compound wells, NADH background. fluorescence fold increase at 10 µM. AID 709;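 active = at 10 µM, mean starting fluorescence two-fold or more over control wells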;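 also: signal is the first read of a kinetic run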
Spn MK inh = inhibitors of Streptococcus pneumoniae mevalonate kinase; purified MK, PK/LDH-coupled NADH absorbance 340 nm; inhibition, % at 10 µM; 65,000 compounds, 0.48% hits; AID 555;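 active = ranked among the strongest by inhibition in the single 10 µM screen, a fixed top-ranked set picked for dose follow-up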
NADH enzymes = inhibition of NAD/NADH coupling enzymes, library profiling. IC50, µM (doses to about 10 µM). AID 774. 65,000 compounds, 0.02% hits. coupled PK/LDH NADH assays, four targets;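 active = single-dose screening hits from any of four coupled enzyme assays that gave an IC50 when retested across doses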;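 also: the DPM-DC format reads NADH fluorescence rather than 340 nm absorbance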
Spn DPM-DC inh = S. pneumoniae DPM-DC inhibition. calls only at 10 µM. 65,000 compounds, 0.49% hits. purified DPM-DC, PK/LDH coupled NADH fluorescence;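 active = the 320 compounds with the highest percent inhibition in the single-dose primary screen, excluding strongly autofluorescent ones, cut at about 32% in these data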;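 also: kinetic rate of NADH fluorescence loss reporting ADP formed by the decarboxylase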
Abs 340nm = compounds absorbing at 340 nm. compound absorbance at 340 nm, fold over control. fold change at 10 µM. 65,000 tested, under 10 active. AID 708;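 active = at 10 µM dose, initial 340 nm absorbance at least 2 fold that of control wells; inactive = change under 2 fold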;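 also: initial absorbance extrapolated from kinetic A340 decline of NADH oxidation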
A number is an active result; . = inactive; / = no result given; + = active, no number. Shown are actives, neighbours in structure and some others; about 6.8% of the full set was active somewhere.

SMILES	Spn PMK inh	Autofluor 339	Spn MK inh	NADH enzymes	Spn DPM-DC inh	Abs 340nm
Cc1cc2nc(-c3cccc(NC(=O)c4ccc(Br)o4)c3C)oc2cc1C	.	.	.	.	.	.
COC(=O)c1[nH]c2ccc(Cl)cc2c1NC(=O)CCN1CCN(C2CCCCC2)CC1	.	.	.	.	.	.
COC(=O)c1ccc(CNC(=O)CSc2nc3sc(C)c(C)c3c(=O)n2C)o1	.	.	.	.	.	.
CC(=O)CCc1c(C)c2cc(C)ccc2[nH]c1=O	.	.	.	.	.	.
CN(C)/C=C1/Sc2ccccc2C1=O	.	.	.	.	.	.
CC1Cc2ccccc2C(=O)N1 (configuration not stated)	.	.	.	.	.	.
Cc1ccc(-n2nc(C(=O)NCc3ccco3)c3c4ccccc4n(C)c3c2=O)cc1	.	2.2	.	.	.	.
COc1cc(OC)nc(NC(=O)NS(=O)(=O)c2ccc(OC(F)(F)F)cc2)n1	25	.	.	.	.	.
O=C(C1CCC(C(=O)N2CCCCC2)CC1)N1CCCCC1 (configuration not stated)	.	.	.	.	.	.
CCc1ccccc1OCCCCN1CCCC1	.	.	71.0	.	.	.
O=C(c1ccc2ccccc2c1)N1CCN(c2ccc(O)cc2)CC1	26	.	.	.	.	.
COCCCNC(=O)c1ccccc1NS(C)(=O)=O	.	3.4	.	.	/	.
Cc1ccc(C)c(Cc2c(C)nc3c(C(=O)N4CCOCC4)cnn3c2C)c1	.	3.8	.	.	.	.
COc1cccc(-c2nnc(SCC(=O)N3CC(C)CC(C)C3)o2)c1 (configuration not stated)	.	.	.	.	.	.
CCN(CC)CCNC(=O)CCCCn1c(=S)[nH]c2c([nH]c3ccc(OC)cc32)c1=O	.	.	42	.	.	.
CC1CN(S(=O)(=O)c2cccc(C(=O)OCC(=O)Nc3ccc4c(c3)OCO4)c2)CC(C)O1 (configuration not stated)	.	.	.	.	.	.
O=c1[nH]c(-c2ccccn2)nc2ccccc12	.	.	.	.	.	.
COC(=O)c1ccccc1NC(=O)c1cc(-c2cccs2)on1	.	2.04	.	.	.	.
O=C1CCC(C(=O)N(c2ccccc2)C2(C(=O)NC3CCCCC3)CCCCC2)N1 (configuration not stated)	.	.	.	.	.	.
CC(C)Cn1c(N)c(C(=O)NCC2CCCO2)c2nc3ccccc3nc21 (configuration not stated)	.	2.11	.	.	/	.
CCCCN(C(=O)NC(=O)Nc1nc2ccc(OC)cc2s1)S(C)(=O)=O	.	.	.	.	.	.
CCOC(=O)c1sc(C)c2c1NC(C)(c1cccs1)NC2=O (configuration not stated)	.	3	.	.	/	.
Cc1cc(C)nc(Nc2nc(C)c3cc4c(cc3n2)OCO4)n1	.	3.5	.	.	/	.
CC1CCN(CCCn2c(=S)[nH]c3ccc(N4CCOCC4)cc3c2=O)CC1	.	3.2	.	.	.	.
c1ccc2nc3c(nc2c1)c1ccccc1n3CCN1CCOCC1	.	.	.	.	.	.
SMILES	Spn PMK inh	Autofluor 339	Spn MK inh	NADH enzymes	Spn DPM-DC inh	Abs 340nm
Cc1cc(NC(=O)c2cccc(C(=O)Nc3cc(C)on3)n2)no1	.	.	.	.	.	.
CCCN(CCC)CCCNC(=O)c1cn(CCOC)c(=O)c2c1c1ccccc1n2C	.	3.5	.	.	.	.
COCCCn1c(C)nc2c(c1=O)c1nc3ccccc3nc1n2CCc1ccccc1	.	2.4	.	.	/	.
CCOc1ccc(Nc2oc(-c3cccs3)nc2C#N)cc1	.	3	.	.	/	.
Cc1ccc(Cn2nnc3c(=O)n(Cc4cc(C)ccc4C)cnc32)cc1	.	.	.	.	.	.
Cc1ccc(Cn2ncc3c(N4CCN(c5ccccc5C)CC4)ncnc32)cc1	.	.	.	.	.	.
CCCn1c(NC(=O)c2ccccc2)nc2ccccc21	.	.	.	.	.	.
Clc1ccccc1OCCn1ccnc1	.	.	.	.	.	.
CCCOc1ccc(C2C(=O)N(C3CCCCC3)CC(=O)N2CCCOCC)cc1OC (configuration not stated)	26.0	.	.	.	.	.
CC(C)CNC(=O)c1c(N)n(/N=C/c2cccnc2)c2nc3ccccc3nc12	.	2.31	.	.	/	.
CCCCCOC(=O)C1[C@H]2C(=O)N(CCCOC)C[C@]23C=C[C@H]1O3 (some centres not stated)	.	.	.	.	.	.
CNc1nnc(-c2ccncc2)s1	.	4.3	.	.	/	.
O=C(CC1Nc2ccccc2NC1=O)NC1CCCCC1 (configuration not stated)	.	2	.	.	.	.
CCOC(=O)C1=C(O)C(=O)N(c2ccc(S(N)(=O)=O)cc2)C1c1ccc(OC)cc1 (configuration not stated)	35	2.1	.	.	.	.
OCCCCNc1cccc2ccccc12	.	3.7	.	.	/	.
O=C(COC(=O)c1ccc[nH]c1=O)NCC1CCCO1 (configuration not stated)	.	.	.	.	.	.
COCCn1c(N)c(C(=O)NCC2CCCO2)c2nc3ccccc3nc21 (configuration not stated)	.	2.35	.	.	/	.
CCN(CC)c1nc(N)c2c(N)nc3c(c2c1C#N)CC(c1ccccc1)O3 (configuration not stated)	.	2.1	.	.	/	.
Clc1ccc(CSc2nnc(-c3cccnc3)n2Cc2ccco2)c(Cl)c1	.	.	.	.	.	.
O=C(Cn1cnc2ccccc2c1=O)NC1CCCc2ccccc21 (configuration not stated)	.	.	.	.	.	.
COc1ccc2c(c1)c(C(=O)OCCN(C)C)c(C)n2C	.	.	.	.	.	.
CCCN(Cc1cc2cc(OC)ccc2[nH]c1=O)C(=O)c1ccncc1	.	.	.	.	.	.
Cc1cnc(-c2nnc(N(C)C(=O)c3cnccn3)s2)cn1	.	.	.	.	.	.
CCOC(=O)N1CCN(C(=O)Nc2ccc3nc(C)sc3c2)CC1	.	.	.	.	.	.
CCOc1cc(-c2nnc(-c3ccco3)o2)cc(OCC)c1OCC	.	2	.	.	.	.
SMILES	Spn PMK inh	Autofluor 339	Spn MK inh	NADH enzymes	Spn DPM-DC inh	Abs 340nm
O=c1[nH]c(Nc2ccccc2)cc2ccccc12	.	3.4	.	.	/	.
CCOc1ccc2[nH]c(=O)c(CN(CCO)C(c3nnnn3C3CCCCC3)C(C)C)cc2c1 (configuration not stated)	.	.	.	.	.	.
CCC(=O)Nc1cccc(-c2nc3ccccc3o2)c1	.	.	.	.	.	.
Cc1ccc(-c2cnc(-c3ccncc3)o2)cc1	.	2.17	.	.	/	.
Nc1cccc(-c2nc3ccc(N)cc3s2)c1	.	3.87	.	.	/	.
CCC(C)NC(=O)c1c(N)n(/N=C/c2cccnc2)c2nc3ccccc3nc12 (configuration not stated)	.	3.15	.	.	/	.

Screens from PubChem BioAssay.
